Assay outcomes: PubChem, NMMLSC
An excerpt weighted towards active compounds, which were near 2.9% of everything screened.
MEKK2wt PB1 HTS: modulators of MEK5 binding to wildtype MEKK2, primary screen, biochemical, multiplex bead flow cytometry, Alexa488-MEK5. Mitogen-activated protein kinase kinase kinase 2 (Homo sapiens), Q9Y2U5. Alexa488-MEK5 binding to MEKK2 WT; actives lie on both sides. binding response (% of control), % at 10 µM. actives 1.1% (n = 290,000). AID 1531, 2009; in the data active = binding response below about 67% or above about 130%
B2AR ag: beta2AR agonists driving receptor internalization, primary screen, cell-based, FAP fluorogen, flow cytometry | actives 0.43% (n = 340,000) | AID 504454, 2011 | Am2.2-beta2AR cells | response, % (no concentration beside the values) | Beta-2 adrenergic receptor (Homo sapiens), P07550;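 active = response above a set limit, near 3 SD of response in nonfluorescent compounds, cut at about 42% in these data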
GRK2 aptamer HTS: compounds blocking aptamer binding on GRK2 – biochemical, human GRK2, bead flow cytometry, HTS, primary screen; Beta-adrenergic receptor kinase 1 (Homo sapiens), P25098; FAM-aptamer displacement from GRK2; inhibition of aptamer binding, % at 10 µM; actives 0.59% (n = 330,000); AID 488847, 2010;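 active = inhibition of aptamer binding above 40%, roughly 3 SD of noise, on plates passing a quality check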;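 note: median bead fluorescence of bound FAM aptamer so fluorescent compounds give negative values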
Target sequence (P25098 whole entry, looked up): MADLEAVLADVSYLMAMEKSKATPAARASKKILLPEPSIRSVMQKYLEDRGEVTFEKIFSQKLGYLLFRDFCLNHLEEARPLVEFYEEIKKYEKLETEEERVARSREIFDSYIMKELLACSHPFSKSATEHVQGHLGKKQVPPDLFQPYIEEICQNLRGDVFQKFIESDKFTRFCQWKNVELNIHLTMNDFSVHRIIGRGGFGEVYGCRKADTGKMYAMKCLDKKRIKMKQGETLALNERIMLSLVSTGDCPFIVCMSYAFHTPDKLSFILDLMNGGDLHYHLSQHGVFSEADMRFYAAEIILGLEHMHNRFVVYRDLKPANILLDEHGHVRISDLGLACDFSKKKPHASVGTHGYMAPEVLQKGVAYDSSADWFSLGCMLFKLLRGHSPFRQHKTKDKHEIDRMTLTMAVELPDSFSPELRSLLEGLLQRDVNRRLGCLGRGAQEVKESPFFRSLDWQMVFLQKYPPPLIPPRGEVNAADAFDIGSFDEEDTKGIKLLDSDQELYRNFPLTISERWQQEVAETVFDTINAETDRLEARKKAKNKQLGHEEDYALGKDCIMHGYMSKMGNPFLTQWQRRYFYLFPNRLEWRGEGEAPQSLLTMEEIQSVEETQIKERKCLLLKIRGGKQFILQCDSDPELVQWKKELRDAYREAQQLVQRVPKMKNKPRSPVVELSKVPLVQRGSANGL
MEKK3 PB1 HTS: modulators of MEKK3-MEK5 PB1 binding, primary screen, biochemical, wildtype MEKK3, multiplex bead flow cytometry, Alexa488-MEK5 | binding response (% of control), % at 10 µM | actives 1.4% (n = 290,000) | bead-based flow cytometry, Alexa488-MEK5 binding to MEKK3; actives lie on both sides; 0 = blocked by unlabeled MEK5, 100 = vehicle | Mitogen-activated protein kinase kinase kinase 3 (Homo sapiens), Q99759;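 active = binding response more than 3 SD above or below the average of its plate-row segment, actives on both sides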;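 note: Alexa488 bead fluorescence after subtracting the streptavidin-only scavenger bead signal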
MEKK2mut PB1 HTS: MEK5 binding signal on mutant MEKK2 PB1, primary screen, biochemical, multiplex bead flow cytometry, Alexa488-MEK5 | Alexa488-MEK5 binding to MEKK2 mutant | percent response, % at 10 µM | actives 0.35% (n = 290,000) | AID 1530, 2009; in the data active = percent response above about 24%, passing the limit was not always enough
Beta2AR ag CP1: beta2AR agonists via receptor internalization, confirmation, cell-based, FAP fluorogen, flow cytometry, single point, cherry pick 1; shares compounds with B2AR ag; Am2.2-beta2AR cells, FAP surface receptor; hits give low values; percent response (surface receptor), % at 10 µM; actives 25% (n = 1,100);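 active = surface receptor percent response at or below 58%, roughly 3 SD from nonfluorescent compounds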
FAP fluor counter: fluorescence artifact in beta-2AR agonist FAP counterscreen; shares compounds with B2AR ag; Am2.2 cells, FAP fluorogen flow cytometry; hits give low values; calls only at 10 µM; 1,100 tested, under 10 active; AID 588765;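 active = percent response below a set limit in fluorescence channel 1 and below 50% in channel 8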
* marks the source's active call; other numbers are inactive results; i = inactive; . = no result given.

SMILES | MEKK2wt PB1 HTS | B2AR ag | GRK2 aptamer HTS | MEKK3 PB1 HTS | MEKK2mut PB1 HTS | Beta2AR ag CP1 | FAP fluor counter
CN(c1ccccc1)c1ccc(/C=N/NC(=O)CC#N)cc1 | 101 | -6 | 0 | 97 | -3 | 104 | i
COc1ccc([C@H](C)NC[C@H](O)c2ccc(O)c(NC=O)c2)cc1 | 87 | 26 | 0 | 112 | 7 | 12* | i
CC(C)c1nnc(NC(=O)CCS(=O)(=O)c2nc(-c3cccs3)cc(C(F)(F)F)n2)s1 | 102 | 97* | 7 | 109 | 1 | 55* | i
COc1ccc(C2C(C#N)=C(N)Oc3c2sc2nc(C)cc(C)c32)cc1 (configuration not stated) | 94 | 80* | 0 | 101 | -4 | 43* | i
COc1ccc(Cl)cc1-c1nc(-c2ccc(NC(=O)c3ccncc3)cc2)no1 | . | 0 | 0 | . | . | . | .
Cc1ccc(C(=O)c2ccccc2C(=O)OCC(=O)N2CCCC2)cc1 | . | 1 | 0 | . | . | 107 | i
CC(C)Oc1ccc(/C=N/NC(N)=S)cc1 | 108 | -5 | 4 | 100 | 14 | 92 | i
CCOC(=O)COc1cccc2c(=O)n(CC(=O)NCCc3ccccc3)ccc12 | 104 | 44* | 0 | 110 | -1 | 85 | i
Cc1noc(C)c1COc1ccccc1C(=O)N1CCN(S(=O)(=O)c2ccccc2Br)CC1 | . | 71* | . | . | . | 92 | i
Cc1cc(C)n(C(=O)Cn2nc(C)c(Cl)c2C)n1 | 113 | -5 | 0 | 107 | 15 | . | .
O=C(CSc1ccccc1F)Nc1ccc2c(c1)OCO2 | . | 2 | 1 | . | . | . | .
CCC(CC)C(=O)N1CCN(Cc2nc3ccccc3c(=O)[nH]2)CC1 | 102 | 3 | 0 | 107 | 2 | . | .
COc1ccc(-n2nc3c(N4CCC(C(=O)NCc5ccco5)CC4)nnc(C)c3c2C)cc1 | 102 | 7 | 0 | 99 | 0 | 98 | i
O=[N+]([O-])c1cccc(-c2nc(-c3ccccc3)c(-c3cccs3)[nH]2)c1 | 103 | 50* | 0 | 101 | 1 | 111 | i
CCOC(=O)c1cc(NC(=O)N(C)C2CCCCC2)c(C)nc1C | 96 | 48* | 1 | 96 | -4 | 106 | i
CCOC(=O)Cn1ccc(NC(=O)c2ccc3c(c2)OCO3)n1 | 104 | 10 | 1 | 104 | 4 | . | .
COc1ccc(CNC(=O)CCCN2C(=O)c3ccccc3C2=O)cc1 | 110 | -3 | 0 | 119 | 1 | . | .
CC(C(=O)N(C)Cc1ccccc1)N1CCN(C/C=C/c2ccccc2)CC1 (configuration not stated) | 98 | -2 | 1 | 95 | 1 | . | .
Nc1ccc2c(c1)N1CCN=C1S2 | 115 | 3 | 0 | 99 | 5 | . | .
CN(Cc1cccs1)c1nc(-c2cccnc2)nc2ccccc12 | 96 | 103* | 0 | 105 | -2 | 2.7* | i
O=C(CCNS(=O)(=O)c1ccc(Br)cc1)NCc1ccco1 | . | 1 | 1 | . | . | . | .
O=C(C[C@@H]1C/C=C\C[C@H](NC(=O)OCC2c3ccccc3-c3ccccc32)C(=O)OC[C@H]2CCCN2C1=O)NCCO | . | -3 | 10 | . | . | . | .
COc1ccc(C(=O)Nc2ccnn2C2CCN(C(=O)c3cc(C)on3)CC2)cc1 | 106 | -3 | 8 | 101 | 5 | . | .
COc1ccc2[nH]c3c(NCCC4=CCCCC4)ncnc3c2c1 | 124 | 45* | . | 75 | 0 | 62 | i
